Assay outcomes: PubChem, The Scripps Research Institute Molecular Screening Center
ADAM10 inh = human ADAM10 inhibitors, primary screen, biochemical, QFRET, HTS | 0.62% of 370,000 active | recombinant ADAM10, EDANS/DABCYL FRET peptide cleavage, 3 h | inhibition, % at 7 µM;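 active = inhibition above a per-campaign cutoff equal to the mean of compounds falling between control-based bounds plus 3 SD, cut at about 20% in these data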
proKLK7 act = proKLK7 zymogen activators, primary screen, biochemical, fluorescence intensity. 0.9% of 370,000 active. purified proKLK7, EDANS-DABCYL substrate fluorescence; 100% is mature enzyme control, 0% vehicle. AID 652039, 2013. activation, % at 7 µM. Kallikrein-7 (Homo sapiens), P49862;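 active = activation above the mean of all tested compounds plus 3 SD, computed per campaign excluding outliers beyond control limits, cut at about 13% in these data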
PLC-beta3 inh = human PLC-beta3 inhibitors, primary screen, biochemical, fluorescence. 1-phosphatidylinositol 4,5-bisphosphate phosphodiesterase beta-3 (Homo sapiens), Q01970. Purified PLC-beta3, fluorogenic substrate. inhibition, % at 12.2 µM. 0.18% of 370,000 active. AID 720704, 2013; in the data active = inhibition above about 11%
PLCg1 inh = PLC-gamma1 enzyme inhibitors, primary screen, biochemical, fluorescence, purified enzyme. fluorogenic substrate. inhibition, % at 12.2 µM. 0.84% of 370,000 active. AID 720700, 2013; in the data active = inhibition above about 9.5%
ADAM17 inh = ADAM17 inhibitors, primary screen, biochemical, QFRET | recombinant ADAM17, EDANS/DABCYL FRET peptide cleavage | inhibition, % at 6.95 µM | 0.83% of 370,000 active;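 active = inhibition above the mean of compounds lying between control limits plus 3 SD, set per campaign, cut at about 8.5% in these data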
KLK7 act conf = proKLK7 zymogen activators, confirmation, biochemical, fluorescence intensity, triplicate; shares compounds with proKLK7 act; purified proKLK7, EDANS-DABCYL substrate fluorescence; scaled: vehicle 0, mature enzyme 100; activation, % at 7 µM; 68% of 3,200 active; AID 686949, 2013;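 active = activation, as change over the incubation, above the mean of all tested compounds plus 3 SD, cut at about 13% in these data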
EDANS-DABCYL int = EDANS-DABCYL substrate optical interference, artefact control for kallikrein-7 zymogen activator project, biochemical, fluorescence intensity, high throughput | AID 686952, 2013 | activation, % at 7 µM | shares compounds with proKLK7 act | 80% of 3,200 active | no enzyme, 4 h; solvent 0%, active enzyme control 100%;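 active = activation above the all-compound mean plus 3 SD, ignoring values outside control-based bounds, cut at about 4.8% in these data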;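 also: value is the 4 h activation minus the activation read at time zero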
A number is an active result; - = inactive; . = not tested or not shown. This is a sample that favours compounds with a hit; in the whole collection about 2.9% have one here.

SMILES	ADAM10 inh	proKLK7 act	PLC-beta3 inh	PLCg1 inh	ADAM17 inh	KLK7 act conf	EDANS-DABCYL int
CCOC(=O)C1(Cc2cccc(Cl)c2)CCCN(C(=O)CCOC)C1 (stereo not drawn)	-	-	-	-	-	.	.
CCCCn1c(SCC(=O)Nc2cc(C)on2)nnc1-c1cccs1	-	-	-	-	-	.	.
O=C(OCc1cn(Cc2cccc(C(F)(F)F)c2)nn1)N1CCOCC1	-	-	-	-	-	.	.
O=C(CCSc1ccccc1)Nc1nccs1	-	-	-	-	-	.	.
CSc1nnc(-c2cccn(Cc3ccccc3)c2=O)o1	-	12.7	-	-	-	25.7	38.1
CC(=O)OCCCCCCCCCCC[N+]1(C)CCCCC1	-	-	-	-	-	.	.
O=C(CCc1ccccc1-c1ccccc1CCNC(=O)COCc1ccccc1)NCc1ccccc1	-	-	-	-	-	.	.
N#Cc1nc(-c2ccccc2)oc1NCCN1CCCCC1	-	40.2	-	-	-	-	10.5
O=c1oc2c(CN3CCOCC3)c(O)c(Cl)cc2c2c1CCCC2	-	53.2	-	-	-	65.9	67.4
CS(=O)(=O)NN1C(=O)c2ccccc2NC12CCCC2	-	71.9	-	-	-	37.8	51.2
CCOC(=O)[C@@]12CCCC3=C1N(CCC3)C(=O)[C@H]2CC(=O)NCC1CCCCC1	-	-	-	-	-	.	.
CCc1cc2c(CN3CCN(CC)CC3)cc(=O)oc2cc1O	-	70.6	-	-	-	73.2	74.6
N#Cc1c(-c2cccnc2)cc(-c2ccccc2)nc1N	-	13.2	-	-	-	14.2	13.4
CC1CCN(c2c(NCc3ccc(C(=O)NCc4ccco4)cc3)c(=O)c2=O)CC1	-	-	-	-	-	.	.
O=C1c2c(-c3ccc(Br)cc3)noc2CCN1Cc1cn(Cc2cccnc2)nn1	-	-	-	-	-	.	.
COC(=O)N(C)C[C@@H]1OCc2cnnn2CCCC(=O)N([C@H](C)CO)C[C@H]1C	-	-	-	-	-	.	.
COc1ccc(N2C3=C(C(=O)CC(C)(C)C3)C(c3ccccc3OC)C3=C2CC(C)(C)CC3=O)cc1	-	22.5	-	-	-	-	-
O=C(CSc1nnc(-c2cccs2)o1)Nc1cccc2ccccc12	-	-	-	-	-	.	.
CCOC(=O)C1(C)NC(c2cccs2)C2C(=O)N(c3ccc(C)cc3)C(=O)C21 (stereo not drawn)	-	-	-	-	-	.	.
CC(=O)c1cc(-c2ccccc2)n(CC(=O)NCc2ccccc2Cl)c1C	-	-	-	-	-	.	.
CC1Nc2ccccc2C(=O)N1NS(C)(=O)=O (stereo not drawn)	-	61	-	-	-	26	22
COc1cccc2[nH]c3c(=O)n(CCN(C)C)cnc3c12	-	49.2	-	-	-	14.6	13.8
O=S1(=O)N=C(N/N=C/c2cccs2)c2ccccc21	-	-	-	-	-	.	.
Oc1ccc2ccccc2c1C=Nc1ccccc1-c1nc2ccccc2[nH]1	-	38	-	-	-	-	-
O=C(NNC(=O)c1ccc(Br)s1)c1csc(N2CCOCC2)n1	-	-	-	-	-	.	.
CCOC(=O)Cc1ccc(NC(=O)c2cccc([N+](=O)[O-])c2)cc1	-	-	-	-	-	.	.
c1cc(-c2ccc(N3CCOCC3)cc2)n2cnnc2c1	-	66.9	-	-	-	69.4	67.2
COc1cc(-c2cc(=O)c3ccc(O)cc3o2)cc(OC)c1OC	-	14.9	-	-	-	-	8.7
CC(C)N1CC=C2C(C#N)=C(N)C(C#N)(C#N)C(c3ccccc3)C2C1 (stereo not drawn)	-	16	-	-	-	29	28
